From the supplement of paper PMC6853941

test system: MCF10A; assay: perturbation Mahalanobis distance of morphological profile vs DMSO controls (Mahalanobis distance (SD units)); higher = stronger morphological change, active = 7 or more; conditions: screen batch: Batch1_Mahalanobis_Distance; 72 h
Protocol: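 MCF10A cells were seeded onto drugs dispensed acoustically into 384-well plates, using one dose per drug chosen from its human peak plasma concentration, and incubated for 72 h at 37 °C. Cells were stained for DNA, tubulin and mitochondria and imaged; 78 CellProfiler features were extracted, plate-normalised and compared with DMSO wells.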

SMILES | perturbation Mahalanobis distance
C[C@]12C=CC(=O)N[C@@H]1CC[C@@H]1[C@@H]2CC[C@]2(C)[C@@H](C(=O)Nc3cc(C(F)(F)F)ccc3C(F)(F)F)CC[C@@H]12 [Dutasteride] (12 µM) | 2.35 (inactive)
CN(C)CCCN1c2ccccc2CCc2ccccc21 [Imipramine] (6.2 µM) | 6.2 (inactive)
CC1CNc2c(cccc2S(=O)(=O)N[C@@H](CCCN=C(N)N)C(=O)N2CC[C@@H](C)C[C@@H]2C(=O)O)C1 (stereo partly specified) [Argatroban] (6.9 µM) | 3.61 (inactive)
CC(C)(Oc1ccc(Cl)cc1)C(=O)O [Clofibric Acid] (368 µM) | 3.07 (inactive)
C[C@]12C=CC(=O)C=C1CC[C@@H]1[C@@H]2[C@@H](O)C[C@@]2(C)[C@H]1CC[C@]2(O)C(=O)CO [Prednisolone] (13.9 µM) | 4.8 (inactive)
O=C1Nc2ccc(Cl)cc2[C@@](C#CC2CC2)(C(F)(F)F)O1 [Efavirenz] (28.8 µM) | 3.91 (inactive)
Nc1nc(NC2CC2)c2ncn(C3C=C[C@H](CO)C3)c2n1 (stereo partly specified) [Abacavir] (74.4 µM) | 3.81 (inactive)
CN1CCC(=C2c3ccccc3CCc3cccnc32)CC1 [Azatadine] (0.43 µM) | 2.42 (inactive)
OCC(O)COc1ccc(Cl)cc1 (stereo unspecified) [Chlorphenesin] (83.9 µM) | 2.63 (inactive)
O=C1CN(/N=C/c2ccc(-c3ccc([N+](=O)[O-])cc3)o2)C(=O)N1 [Dantrolene] (23.9 µM) | 2.62 (inactive)
CCC(C)n1ncn(-c2ccc(N3CCN(c4ccc(OC[C@H]5CO[C@](Cn6cncn6)(c6ccc(Cl)cc6Cl)O5)cc4)CC3)cc2)c1=O (stereo partly specified) [Itraconazole] (14.2 µM) | 2.19 (inactive)
